# Source: PubChem BioAssay (Buhrlage Lab, Dana-Farber Cancer Institute and Novartis Institutes for BioMedical Research (Cambridge, Mass))
# USP8 inh = inhibitors of human USP8 deubiquitinase; Ubiquitin carboxyl-terminal hydrolase 8 (Homo sapiens), P40818; purified USP8, Ub-rhodamine cleavage fluorescence, 30 min; inhibition, % at 20 µM; hit rate 4.2% among 47,000
# USP30 block = inhibitors of human USP30 deubiquitinase; purified USP30, Ub-rhodamine cleavage fluorescence; inhibition, % at 25 µM; hit rate 5.3% among 47,000; AID 1645860, 2021
# USP17 block = inhibitors of human USP17 deubiquitinase; inhibition, % at 50 µM; purified USP17, Ub-rhodamine cleavage fluorescence, 3 h; hit rate 6.5% among 47,000
# USP28 block = inhibitors of human USP28 deubiquitinase. hit rate 3% among 47,000. AID 1645857, 2021. purified USP28, Ub-rhodamine cleavage fluorescence, 30 min. inhibition, % at 25 µM. Ubiquitin carboxyl-terminal hydrolase 28 (Homo sapiens), Q96RU2
# Active calls of the source: *; i = inactive; · = no result given. Most compounds without a hit are left out; they make up all but 13% or so of the library. No stated cut-off is given here; in the data, active means inhibition above about 30%; inactive means the rest.
SMILES,USP8 inh,USP30 block,USP17 block,USP28 block
CCc1ccc(S(=O)(=O)N(C(=O)Oc2ccccc2)c2ccc3oc(C)c(C(C)=O)c3c2)cc1,-15,18,-1,2
Fc1ccc(Oc2nc(CN3CCOCC3)nc3sc4c(c23)CCCC4)c(Cl)c1,-3,-28,4,58*
COc1cccc(S(=O)(=O)N2CCCn3nnc(COCC4CC4)c3C2)c1,10,19,2,-1
COc1cc(C2NC(=O)NC(C)=C2C(=O)OC2CCCC2)cc(OC)c1OC (configuration not stated),7,6,-1,-2
CC(Sc1nc2nn(-c3ccccc3)c(=O)c-2c2n1CCCCC2)C(=O)Nc1ccc(C#N)cc1 (configuration not stated),-7,33*,0,16
Cc1cc(Nc2ccc(C)c(Cl)c2)n2nc(-c3ccco3)nc2n1,35*,-162,-50,-34
COc1ccc(NC(=O)Cn2c(=O)n(CCCC(=O)NC3CCCC3)c(=O)c3cc(Cl)ccc32)cc1,-9,-5,-4,-22
O=C(Cn1cc(C(=O)C2CC2)c2ccccc21)NCCOc1ccc(Cl)cc1,32*,27,20,12
COc1ccc(CC(=O)N2CC(=O)Nc3ccc(Br)cc3C2c2ccccc2)cc1OC (configuration not stated),16,-32,6,5
COc1ccc(NC(=O)CCc2nc3sc4c(c3c(=O)[nH]2)CCCCC4)cc1,32*,-181,-48,-58
Cc1ccc(C(=O)NC(C)c2nc3ccccc3n2CC(=O)N2CCc3ccccc32)cc1 (configuration not stated),63*,63*,76*,25
OCC1CSC(c2ccccc2O)=N1 (configuration not stated),1,27,30*,10
Cc1cccc(NC(=O)Cn2cncc(C(=O)NC3CCCC3)c2=O)c1,5,17,1,2
Cc1ccc(-c2cn(CC(=O)NCc3ccc(F)cc3)c(=O)o2)cc1,18,-6,-3,-6
COc1cc(C(=O)NCCOC(=O)c2cc(S(=O)(=O)N3CCOCC3)ccc2C)cc(OC)c1OC,-142,-14,-23,0
Cc1ccc(C)c(-n2ncc3c(N4CCCCCC4)ncnc32)c1,3,7,-2,0
CC(C)CC1NC(=O)C2CCCN2C1=O (configuration not stated),54*,18,71*,51*
Cc1c(S(=O)(=O)NC2CCCCC2)cc(C(=O)N2CCCC2)n1C,7,18,1,10
CC(=O)C1=C(O)[C@]2(O)C(=O)c3c(c(C)c4ccc(C)c(O)c4c3O)C[C@H]2[C@@H](N)C1=O,-42,-37,60*,61*
COc1cccc(CNC(=O)c2cn3c(n2)CCCC3)c1OC,20,2,6,2
CN(CCC(=O)Nc1ccccc1F)Cc1ccccc1,-13,3,-4,-4
O=C(CN(C(=O)CCC(=O)Nc1ccccn1)c1cccc(F)c1)NCc1ccc(F)cc1,9,33*,14,8
Cc1ccc(S(=O)(=O)N(CC(=O)N2CCOCC2)c2ccc(Cl)cc2C)cc1,12,12,0,9
O=C(CCc1nc(-c2cccnc2)no1)N1CCc2ccccc2C1,-7,-4,-7,0
O=C(COc1ccc(-n2cnnn2)cc1)Nc1cc(Cl)ccc1Oc1ccccc1,22,6,17,20
SMILES,USP8 inh,USP30 block,USP17 block,USP28 block
CCN(CC)S(=O)(=O)c1ccc(O)c(NC(=O)COc2ccccc2F)c1,11,30,33*,-17
COc1ccccc1CNC(=O)CCn1c(=O)c2ccccc2n(Cc2ccccc2C#N)c1=O,2,23,40*,12
O=c1cc(-c2cncc(-c3cc4ccccc4o3)c2)nc(-c2ccccc2)[nH]1,4,7,5,-2
O=C(Cn1cnc(-c2noc(-c3ccncc3)n2)c1)N1CCN(c2ccccc2)CC1,-1,-1,19,3
O=C(/C=C/c1cccc([N+](=O)[O-])c1)Nc1nc2n(n1)C(c1ccccc1)CC(=O)N2 (configuration not stated),-50,38*,19,29
Cc1cc(Cl)ccc1OCC(=O)Nc1ncccc1C,-5,-3,-3,-4
COc1ccc(N(C(=O)CCCC(=O)Nc2ccccn2)C(C(=O)NC2CCCCC2)c2ccc(Cl)cc2)c(OC)c1 (configuration not stated),0,19,0,-10
C=C[C@H]1[C@H](O[C@@H]2O[C@H](CO)[C@@H](O)[C@H](O)[C@H]2O)OC=C2C(=O)OCCC3C(=CO[C@@H](O[C@@H]4O[C@H](CO)[C@@H](O)[C@H](O)[C@H]4O)[C@@H]3C=C)C(=O)OCC[C@H]21 (some centres not stated),-1,11,-1,-5
CCC1(CC)Oc2ccc(C(=O)CCN(C)C)cc2O1,32*,35*,7,14
COc1cccc(-c2cc3n(C)c(C)c(CCC(=O)NCc4ccco4)c(=O)n3n2)c1,53*,-155,-4,-16
O=C(Nc1ccc(NS(=O)(=O)c2cccc(C(=O)N3CCCc4ccccc43)c2)cc1)c1ccccc1,4,5,32*,14
COc1ccc(CCNC(=O)CCCCn2c(=O)c3ccccc3n(Cc3cccc(Cl)c3)c2=O)cc1OC,3,53*,34*,21
C[C@H](NC(=O)[C@@H]1Cc2c([nH]c3ccccc23)C2c3ccccc3C(=O)N21)C(=O)NCCc1ccccc1F (some centres not stated),-37,-161,-78,-60
Cc1c(Cl)cccc1NC(=O)c1ccc(CN2CCc3ccccc3C2)cc1,21,2,13,18
O=C(Nc1nccn1Cc1ccccc1)c1cc(-c2cccc(Cl)c2)on1,80*,-138,-35,-28
CCCC1Cc2c(sc3nc(SCC)nc(N)c23)CO1 (configuration not stated),2,0,81*,-14
COCCNC(=O)c1ccn(-c2ccc3ccc(-c4ccccc4)cn23)n1,-29,i,-67,-122
Cc1cccc(CN2C(=O)N(Cc3ccccc3)S(=O)(=O)c3ccccc32)c1,13,34*,7,15
Cc1ccc(NC(=O)CSC2=NC3(CCCCC3)Nc3ccccc32)cc1,38*,-20,23,-5
COc1ccc(OCC(=O)N2CCc3cc(-c4noc(C)n4)ccc32)cc1,-1,3,35*,8
Cc1cc(CNC(=O)c2cc3ccccc3oc2=O)nn1C,4,4,-7,0
COc1ccc(C(=O)Nc2ccc(-c3nc4ccccc4[nH]3)cc2)cc1S(=O)(=O)N1CCOCC1,0,50*,51*,10
COC(=O)c1ccccc1NC(=O)CSc1nnc(-c2ccc(C(C)(C)C)cc2)n1C1CCCC1,26,52*,15,12
COc1ccc(S(=O)(=O)N2CCC(c3ncc(C)[nH]3)C2)cc1 (configuration not stated),-31,31*,12,9
CC(C)COc1ccc(-c2nonc2NC(=O)C2COc3ccccc3O2)cc1 (configuration not stated),15,29,4,9
CCOc1ccccc1C1CC(=O)NC(C)=C1C(=O)OC1CCCC1 (configuration not stated),2,19,13,17
O=C(NCCCN1CCOCC1)c1[nH]nc2c1CCc1ccccc1-2,0,4,0,3
